Data taken from the supplement of paper PMC10849652.
The full data set covers some 7,900 targets. This sample favours those with a hit. About 0.6% of all pairs of compound and target were hits.

Each target was assayed with c1cn2cc(-c3ccc4cn[nH]c4c3)nc(Nc3ccc(N4CCOCC4)cc3)c2n1 [entospletinib] (assay: log2 fold change, soluble protein after heating vs DMSO (PISA); higher = thermal stabilisation; K562 cells, 10 uM, 30 min; active = over 0.2 and 3.5 SD of the protein, either way, in both replicates (recomputed)).
Method in brief: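 For each measurement, 10 μM compound was applied for 30 min to K562 cells at 2×10^6 cells/mL. Aliquots were heated for 3 min across 48°C-58°C, pooled, and extracted in PBS with 0.5% NP-40 at 4°C; the supernatant after 21,000xg for 90 min was soluble protein. This was quantified by TMTpro 16plex LC-MS/MS with channel sums equalised, and thermal stability was reported relative to control samples from duplicates, on a log2 fold-change scale.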

UniProt O43242, sequence (O43242 whole entry, looked up): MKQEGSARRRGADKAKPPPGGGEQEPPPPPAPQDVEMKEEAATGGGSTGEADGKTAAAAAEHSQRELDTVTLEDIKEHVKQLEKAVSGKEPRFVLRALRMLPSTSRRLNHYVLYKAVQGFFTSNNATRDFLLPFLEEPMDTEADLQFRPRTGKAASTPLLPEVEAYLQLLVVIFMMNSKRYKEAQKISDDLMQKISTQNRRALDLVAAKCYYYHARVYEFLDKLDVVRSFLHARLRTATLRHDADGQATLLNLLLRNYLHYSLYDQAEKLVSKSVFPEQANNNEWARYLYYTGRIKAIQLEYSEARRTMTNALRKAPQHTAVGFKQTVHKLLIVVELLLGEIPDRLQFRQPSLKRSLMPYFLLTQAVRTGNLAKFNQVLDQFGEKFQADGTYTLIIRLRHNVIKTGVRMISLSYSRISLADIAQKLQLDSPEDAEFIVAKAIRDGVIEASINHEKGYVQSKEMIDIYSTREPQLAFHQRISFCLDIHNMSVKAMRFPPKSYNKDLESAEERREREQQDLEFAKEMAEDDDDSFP
UniProt Q8N5Y8, sequence (Q8N5Y8 whole entry, looked up): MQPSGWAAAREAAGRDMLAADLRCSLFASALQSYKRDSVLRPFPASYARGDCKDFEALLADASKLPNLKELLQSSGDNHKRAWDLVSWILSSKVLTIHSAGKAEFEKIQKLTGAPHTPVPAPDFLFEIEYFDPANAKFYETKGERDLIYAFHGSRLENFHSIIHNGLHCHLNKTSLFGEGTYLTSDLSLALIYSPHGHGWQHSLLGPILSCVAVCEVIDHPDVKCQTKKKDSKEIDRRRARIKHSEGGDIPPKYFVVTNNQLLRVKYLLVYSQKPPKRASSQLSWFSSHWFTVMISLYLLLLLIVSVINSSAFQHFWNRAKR
UniProt O95394, sequence (O95394 whole entry, looked up): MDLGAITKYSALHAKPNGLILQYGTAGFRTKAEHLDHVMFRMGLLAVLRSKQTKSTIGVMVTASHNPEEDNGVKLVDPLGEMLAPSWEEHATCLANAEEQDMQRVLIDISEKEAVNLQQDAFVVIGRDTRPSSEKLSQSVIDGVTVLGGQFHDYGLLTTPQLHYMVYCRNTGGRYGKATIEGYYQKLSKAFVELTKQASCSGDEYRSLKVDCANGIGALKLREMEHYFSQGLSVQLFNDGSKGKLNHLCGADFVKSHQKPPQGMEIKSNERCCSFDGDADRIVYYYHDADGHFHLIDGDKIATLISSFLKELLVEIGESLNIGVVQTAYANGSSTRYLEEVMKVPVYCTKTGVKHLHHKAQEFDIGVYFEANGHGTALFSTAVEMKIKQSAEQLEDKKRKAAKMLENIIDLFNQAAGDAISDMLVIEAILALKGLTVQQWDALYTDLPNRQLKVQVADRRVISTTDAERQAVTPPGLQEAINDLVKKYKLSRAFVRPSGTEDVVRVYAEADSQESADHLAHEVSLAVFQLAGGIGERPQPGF
UniProt P13861, sequence (P13861 whole entry, looked up): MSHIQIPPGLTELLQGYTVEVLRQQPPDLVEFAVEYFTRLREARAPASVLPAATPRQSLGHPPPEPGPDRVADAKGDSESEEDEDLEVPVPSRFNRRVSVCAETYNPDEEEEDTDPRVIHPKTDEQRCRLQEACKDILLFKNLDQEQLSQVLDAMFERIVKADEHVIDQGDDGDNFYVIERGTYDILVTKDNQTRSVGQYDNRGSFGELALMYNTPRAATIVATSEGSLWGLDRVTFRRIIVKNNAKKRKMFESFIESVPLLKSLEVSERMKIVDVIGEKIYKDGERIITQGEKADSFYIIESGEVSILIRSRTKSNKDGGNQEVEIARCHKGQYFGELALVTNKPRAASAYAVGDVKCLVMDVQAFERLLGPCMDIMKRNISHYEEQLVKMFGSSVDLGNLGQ
UniProt Q8N8N7, sequence (Q8N8N7 whole entry, looked up): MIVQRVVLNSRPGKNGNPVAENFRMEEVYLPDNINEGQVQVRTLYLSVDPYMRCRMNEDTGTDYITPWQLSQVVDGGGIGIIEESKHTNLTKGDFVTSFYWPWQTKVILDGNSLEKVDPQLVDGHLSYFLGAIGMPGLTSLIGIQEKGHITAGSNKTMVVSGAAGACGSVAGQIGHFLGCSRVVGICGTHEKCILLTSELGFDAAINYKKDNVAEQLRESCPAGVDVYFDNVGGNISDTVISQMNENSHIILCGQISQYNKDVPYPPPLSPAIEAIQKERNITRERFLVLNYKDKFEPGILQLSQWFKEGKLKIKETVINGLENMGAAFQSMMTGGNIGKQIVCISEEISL
UniProt Q16401, sequence (Q16401 whole entry, looked up): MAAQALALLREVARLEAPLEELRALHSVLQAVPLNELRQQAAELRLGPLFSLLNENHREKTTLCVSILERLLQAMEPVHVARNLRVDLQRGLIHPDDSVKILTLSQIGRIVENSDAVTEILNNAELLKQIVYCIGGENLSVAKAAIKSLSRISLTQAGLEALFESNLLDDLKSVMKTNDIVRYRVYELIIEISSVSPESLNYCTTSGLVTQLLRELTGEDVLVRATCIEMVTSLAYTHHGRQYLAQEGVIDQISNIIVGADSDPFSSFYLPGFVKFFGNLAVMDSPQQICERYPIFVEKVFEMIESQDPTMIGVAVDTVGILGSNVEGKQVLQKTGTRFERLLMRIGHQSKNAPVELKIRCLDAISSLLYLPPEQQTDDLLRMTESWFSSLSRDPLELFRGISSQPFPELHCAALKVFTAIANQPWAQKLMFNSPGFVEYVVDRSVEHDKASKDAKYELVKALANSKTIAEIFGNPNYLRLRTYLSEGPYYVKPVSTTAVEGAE
UniProt Q04759, sequence (Q04759 whole entry, looked up): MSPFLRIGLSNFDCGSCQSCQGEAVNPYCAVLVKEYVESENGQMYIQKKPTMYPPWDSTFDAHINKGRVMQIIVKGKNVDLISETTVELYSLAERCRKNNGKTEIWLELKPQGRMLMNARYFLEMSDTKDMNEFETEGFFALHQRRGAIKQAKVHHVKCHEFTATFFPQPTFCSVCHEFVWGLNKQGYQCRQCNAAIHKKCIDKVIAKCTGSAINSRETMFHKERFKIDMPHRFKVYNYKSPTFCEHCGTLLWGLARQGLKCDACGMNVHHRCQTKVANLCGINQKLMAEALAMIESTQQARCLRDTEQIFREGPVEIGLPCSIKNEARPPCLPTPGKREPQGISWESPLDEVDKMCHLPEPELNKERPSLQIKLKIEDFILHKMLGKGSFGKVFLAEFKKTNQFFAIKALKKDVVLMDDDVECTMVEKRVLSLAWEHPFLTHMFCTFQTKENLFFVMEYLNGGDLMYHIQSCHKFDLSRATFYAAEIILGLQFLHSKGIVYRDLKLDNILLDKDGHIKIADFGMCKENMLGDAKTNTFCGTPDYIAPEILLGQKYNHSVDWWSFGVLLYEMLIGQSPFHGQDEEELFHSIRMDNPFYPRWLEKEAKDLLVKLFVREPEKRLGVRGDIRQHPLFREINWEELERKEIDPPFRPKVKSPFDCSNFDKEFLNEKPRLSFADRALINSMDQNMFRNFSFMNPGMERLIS
UniProt Q8NBL1, sequence (Q8NBL1 whole entry, looked up): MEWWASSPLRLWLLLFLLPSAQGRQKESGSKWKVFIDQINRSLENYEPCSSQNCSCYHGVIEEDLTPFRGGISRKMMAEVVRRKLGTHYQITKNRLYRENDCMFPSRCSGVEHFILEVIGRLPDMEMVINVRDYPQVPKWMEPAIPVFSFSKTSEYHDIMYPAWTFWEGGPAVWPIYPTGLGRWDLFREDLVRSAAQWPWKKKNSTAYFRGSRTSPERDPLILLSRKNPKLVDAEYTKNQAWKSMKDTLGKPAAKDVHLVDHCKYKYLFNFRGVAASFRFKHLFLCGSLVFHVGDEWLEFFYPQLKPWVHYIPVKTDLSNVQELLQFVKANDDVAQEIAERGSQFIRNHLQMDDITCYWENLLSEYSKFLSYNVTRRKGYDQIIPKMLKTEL
UniProt Q8WWY3, sequence (Q8WWY3 whole entry, looked up): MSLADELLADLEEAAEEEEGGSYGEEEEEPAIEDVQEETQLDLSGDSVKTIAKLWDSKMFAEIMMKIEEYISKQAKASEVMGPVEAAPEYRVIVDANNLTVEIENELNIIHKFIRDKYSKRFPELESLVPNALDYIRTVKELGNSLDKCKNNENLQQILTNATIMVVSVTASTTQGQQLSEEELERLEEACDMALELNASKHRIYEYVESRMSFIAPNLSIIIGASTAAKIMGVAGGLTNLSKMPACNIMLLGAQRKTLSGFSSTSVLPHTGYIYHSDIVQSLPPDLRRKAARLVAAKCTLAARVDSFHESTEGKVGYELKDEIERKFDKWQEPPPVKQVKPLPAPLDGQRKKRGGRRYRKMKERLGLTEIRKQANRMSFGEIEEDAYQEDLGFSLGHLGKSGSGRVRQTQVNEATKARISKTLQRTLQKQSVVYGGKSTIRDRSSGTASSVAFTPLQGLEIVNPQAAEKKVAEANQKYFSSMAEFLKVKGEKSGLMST
UniProt Q15172, sequence (Q15172 whole entry, looked up): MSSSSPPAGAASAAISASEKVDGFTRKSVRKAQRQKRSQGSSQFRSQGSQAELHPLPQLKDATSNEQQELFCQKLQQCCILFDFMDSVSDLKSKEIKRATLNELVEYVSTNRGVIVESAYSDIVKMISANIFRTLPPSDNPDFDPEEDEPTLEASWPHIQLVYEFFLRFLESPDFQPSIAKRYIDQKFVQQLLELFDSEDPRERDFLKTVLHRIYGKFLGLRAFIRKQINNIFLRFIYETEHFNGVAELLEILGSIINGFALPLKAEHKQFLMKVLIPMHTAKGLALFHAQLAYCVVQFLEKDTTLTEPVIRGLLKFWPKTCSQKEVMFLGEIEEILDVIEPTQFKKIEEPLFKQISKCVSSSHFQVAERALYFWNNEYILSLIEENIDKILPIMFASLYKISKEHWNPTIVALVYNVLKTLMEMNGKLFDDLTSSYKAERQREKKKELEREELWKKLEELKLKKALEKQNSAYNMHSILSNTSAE
UniProt Q93096, sequence (Q93096 whole entry, looked up): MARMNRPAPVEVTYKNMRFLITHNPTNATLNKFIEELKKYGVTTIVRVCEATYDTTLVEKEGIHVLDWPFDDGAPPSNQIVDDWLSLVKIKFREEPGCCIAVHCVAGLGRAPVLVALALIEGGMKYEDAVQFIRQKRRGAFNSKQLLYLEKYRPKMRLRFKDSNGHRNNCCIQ

log2 fold change, inactive:
PDIK1L (UniProt Q8N165) 0.06, PGM3 isoform 4 (UniProt O95394) -0.047, POLR2A (UniProt P24928) 0.162, PSMD5 (UniProt Q16401) 0.017, PARG (UniProt Q86W56) -0.015, PRKAR2A (UniProt P13861) 0.088, PARP16 isoform 3 (UniProt Q8N5Y8) 0.074, PPP2R5A (UniProt Q15172) 0.001, POGLUT1 (UniProt Q8NBL1) 0.06, PTP4A1 (UniProt Q93096) 0, PI4K2A (UniProt Q9BTU6) -0.011, PTGR2 (UniProt Q8N8N7) 0.043, POLA2 (UniProt Q14181) -0.047, POLR2K (UniProt P53803) 0.24, PSMC5 (UniProt P62195) 0.005, PRPF31 (UniProt Q8WWY3) 0.025, PRPF3 (UniProt O43395) -0.08, PDCD2L (UniProt Q9BRP1) -0.012, PLCG1 isoform 2 (UniProt P19174) 0.021, PRKCQ (UniProt Q04759) 0.017, PEX13 (UniProt Q92968) 0.012, PSMD3 (UniProt O43242) 0.049, POLA1 (UniProt P09884) -0.106
